# Laboratory results reported in PubChem BioAssay (NCI).
# This is part of a sample that, as a whole, favours compounds with a hit. Of some 83,000 tested, about 20% had one in any assay.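 Single-concentration screen, 48 h exposure, 96-well plates. Endpoint: percent growth. Below 10 = active.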 Values without a mark were called inactive. Active and inactive are the calls of the source.
# Tested on: PC-3 prostate
# Assay: NCI-60 one-dose screen, 48 h (100 = growth as untreated, 0 = no growth, -100 = all killed)
# Conditions: 10 µM unless noted
row,SMILES,growth
1,COc1ccccc1N1CCN(CC(O)COc2c(Br)c(Br)c(Br)c3c2OC(C)(C)C3)CC1 (stereo not drawn),18.9%
2,CC(=O)N[C@@H](CNC(=O)c1cc(NC(=O)c2cc(NC(=O)c3cc(NC(=O)c4nccn4C)cn3C)cn2C)cn1C)CC(=O)Nc1cn(C)c(C(=O)Nc2cc(C(=O)Nc3cc(C(=O)Nc4cc(C(=O)NCCCN(C)CCCNC(=O)c5cccc(C(=O)O)c5)n(C)c4)n(C)c3)n(C)c2)n1,88.6%
3,O=[N+]([O-])c1ccc(NS(=O)(=O)c2cc(Cl)ccc2Cl)c2ccccc12,54.7%
4,CN1CCN(C(=O)/C=C/c2ccc([N+](=O)[O-])o2)CC1,95.7%
5,CCn1cc(/C=C2\Oc3cc(OCC#N)ccc3C2=O)c2cc(OC)ccc21,16.7%
6,S=c1ssnc1-c1ccccn1,32.9%
7,COc1ccc2c(c1)nnc1c3cccnc3[nH]c21,29.3%
8,COc1cccc(/C=N/C(=S)NC2(C)C3CCC(C3)C2(C)C)c1O (stereo not drawn),65.9%
9,CC1(C)Cc2c(Br)c(Br)c(Br)c(OCC(O)CN3CCN(c4ccccn4)CC3)c2O1 (stereo not drawn),48.5%
10,O=C1OC(c2ccc(-c3ccccc3)cc2)=C/C1=C/C=C/c1ccccc1,105%
11,CCCCCn1ncc(-c2c(O)c(O)cc3c(O)c(-c4c(C)cc5c(-c6cnn(CCCCC)n6)c(O)c(O)cc5c4O)c(C)cc23)n1,-25.3% (active)
12,CCC1S/C(=N\N=C(/C)c2cc3ccccc3o2)N(c2ccccc2)C1=O (stereo not drawn),81.7%
13,CS(=O)(=O)OCC(COS(C)(=O)=O)C(c1ccccc1)c1ccccc1,97.2%
14,CC(=O)c1cc2c(N)c(C(=O)Nc3cccc(Cl)c3)sc2nc1C,74.4%
15,ClC1c2ccccc2CCc2ccccc21,83.5%
16,CCOC(=O)C(C)(CSSCC(C)(NC(=O)c1ccc2ccccc2c1)C(=O)OCC)NC(=O)c1ccc2ccccc2c1 (stereo not drawn),108%
17,COc1ccccc1S(=O)(=O)Nc1ccc2c3c(cc(-c4ccoc4)nc13)C(=O)N2C,66.9%
18,CN1CCN(Cn2nc(-c3cc(Cl)cc(Cl)c3Cl)n(/N=C/c3ccc(Cl)cc3)c2=S)CC1,82.4%
19,Cc1ccn2cc(Cc3cc(=O)oc4c3ccc3ccccc34)c(=O)nc2c1,104%
20,C=C1C(=O)O[C@H]2[C@H]1CC/C(COC(=O)c1ccc(Br)cc1)=C\CC[C@@]1(C)O[C@@H]21,20.3%

row,SMILES,growth
1,COc1cc2ncnc(Oc3ccc(NC(=O)Nc4ccc(CN5CCOCC5)c(C(F)(F)F)c4)c4ccccc34)c2cc1OC,40%
2,Cc1cccc(NC(=O)CCc2ccc(N3C(N)=NC(N)=NC3(C)C)cc2)c1,10.5%
3,CN(C)c1ncc(C#Cc2c(F)cccc2F)c2ccccc12,75.7%
4,O=C(NC(=S)Nc1ccc(Cl)cc1)c1ccccc1,105%
5,COc1cc2nc(C(=O)N3CCCCC3)cc(Nc3ccccc3)c2cc1OC,114%
6,Oc1ccc(O)c(-[n+]2ccccc2)c1,92.5%
7,COc1cc2c(/C=C3/C(=O)Nc4ccc(O)cc43)c(Cl)n(Cc3cc(OC)c(OC)c(OC)c3)c2cc1C,11.3%
8,N#Cc1c(N)nc2c(c1N)C(c1ccc(Cl)cc1)C1=C(CCCC1=O)N2c1sc2c(c1C#N)CCCC2 (stereo not drawn),89%
9,COc1ccc2c(c1)nnn1c3ncccc3c(N=O)c21,9.89% (active)
10,COc1cc(NC(C)CCCN2C(=O)c3ccccc3C2=O)c2nc(C)ccc2c1OC (stereo not drawn),81.1%
11,O=C(Nc1ccc(F)cc1)Nc1ccc(Cl)c([N+](=O)[O-])c1,6.25% (active)
12,COc1cc(/C=C/C(=O)c2c(C)n([O-])c3cc(C)c(C)cc3[n+]2=O)cc(OC)c1OC,59.6%
13,CCC1S/C(=N\N=C(/C)c2cccs2)N(c2ccccc2)C1=O (stereo not drawn),98.4%
14,O=C(Nc1cccc([N+](=O)[O-])c1)c1ccc2ccccc2c1O,51.9%
15,CC(C)(C)OC(=O)N1CCN(CCn2cc(C(F)(F)F)c3c(Cl)ncnc32)CC1,8.61% (active)
16,COc1cc(NC(C)CCCN2C(=O)c3ccccc3C2=O)c2ncccc2c1OC (stereo not drawn),71.3%
17,CSc1nc(N)nc2c1ncn2C,72.5%
18,O=C1C(SCCO)=C(SCCO)C(=O)N1c1ccc(-c2ccccc2)cc1,93.3%
19,OCc1cnccc1NC12CC3CC(CC(C3)C1)C2,102%

# Tested on: SK-MEL-5 melanoma
# Assay: as above
# Conditions: 10 µM unless noted
row,SMILES,growth
1,COc1ccccc1N1CCN(CC(O)COc2c(Br)c(Br)c(Br)c3c2OC(C)(C)C3)CC1 (stereo not drawn),7.43% (active)
2,CC(=O)N[C@@H](CNC(=O)c1cc(NC(=O)c2cc(NC(=O)c3cc(NC(=O)c4nccn4C)cn3C)cn2C)cn1C)CC(=O)Nc1cn(C)c(C(=O)Nc2cc(C(=O)Nc3cc(C(=O)Nc4cc(C(=O)NCCCN(C)CCCNC(=O)c5cccc(C(=O)O)c5)n(C)c4)n(C)c3)n(C)c2)n1,96.6%
3,O=[N+]([O-])c1ccc(NS(=O)(=O)c2cc(Cl)ccc2Cl)c2ccccc12,14%
4,CN1CCN(C(=O)/C=C/c2ccc([N+](=O)[O-])o2)CC1,90.1%
5,CCn1cc(/C=C2\Oc3cc(OCC#N)ccc3C2=O)c2cc(OC)ccc21,24.6%
6,S=c1ssnc1-c1ccccn1,16.7%
7,COc1ccc2c(c1)nnc1c3cccnc3[nH]c21,46.2%
8,COc1cccc(/C=N/C(=S)NC2(C)C3CCC(C3)C2(C)C)c1O (stereo not drawn),88.6%
9,CC1(C)Cc2c(Br)c(Br)c(Br)c(OCC(O)CN3CCN(c4ccccn4)CC3)c2O1 (stereo not drawn),63.5%
10,O=C1OC(c2ccc(-c3ccccc3)cc2)=C/C1=C/C=C/c1ccccc1,106%
11,CCCCCn1ncc(-c2c(O)c(O)cc3c(O)c(-c4c(C)cc5c(-c6cnn(CCCCC)n6)c(O)c(O)cc5c4O)c(C)cc23)n1,-49.2% (active)
12,CCC1S/C(=N\N=C(/C)c2cc3ccccc3o2)N(c2ccccc2)C1=O (stereo not drawn),83.9%
13,CS(=O)(=O)OCC(COS(C)(=O)=O)C(c1ccccc1)c1ccccc1,107%
14,CC(=O)c1cc2c(N)c(C(=O)Nc3cccc(Cl)c3)sc2nc1C,43.2%
15,ClC1c2ccccc2CCc2ccccc21,96.7%
16,CCOC(=O)C(C)(CSSCC(C)(NC(=O)c1ccc2ccccc2c1)C(=O)OCC)NC(=O)c1ccc2ccccc2c1 (stereo not drawn),109%
17,COc1ccccc1S(=O)(=O)Nc1ccc2c3c(cc(-c4ccoc4)nc13)C(=O)N2C,56.6%
18,CN1CCN(Cn2nc(-c3cc(Cl)cc(Cl)c3Cl)n(/N=C/c3ccc(Cl)cc3)c2=S)CC1,92.3%
19,Cc1ccn2cc(Cc3cc(=O)oc4c3ccc3ccccc34)c(=O)nc2c1,100%
20,C=C1C(=O)O[C@H]2[C@H]1CC/C(COC(=O)c1ccc(Br)cc1)=C\CC[C@@]1(C)O[C@@H]21,8.33% (active)

row,SMILES,growth
1,COc1cc2ncnc(Oc3ccc(NC(=O)Nc4ccc(CN5CCOCC5)c(C(F)(F)F)c4)c4ccccc34)c2cc1OC,-26.5% (active)
2,Cc1cccc(NC(=O)CCc2ccc(N3C(N)=NC(N)=NC3(C)C)cc2)c1,26.9%
3,CN(C)c1ncc(C#Cc2c(F)cccc2F)c2ccccc12,83.5%
4,O=C(NC(=S)Nc1ccc(Cl)cc1)c1ccccc1,102%
5,COc1cc2nc(C(=O)N3CCCCC3)cc(Nc3ccccc3)c2cc1OC,95.6%
6,Oc1ccc(O)c(-[n+]2ccccc2)c1,97.7%
7,COc1cc2c(/C=C3/C(=O)Nc4ccc(O)cc43)c(Cl)n(Cc3cc(OC)c(OC)c(OC)c3)c2cc1C,-64.5% (active)
8,N#Cc1c(N)nc2c(c1N)C(c1ccc(Cl)cc1)C1=C(CCCC1=O)N2c1sc2c(c1C#N)CCCC2 (stereo not drawn),98.6%
9,COc1ccc2c(c1)nnn1c3ncccc3c(N=O)c21,36%
10,COc1cc(NC(C)CCCN2C(=O)c3ccccc3C2=O)c2nc(C)ccc2c1OC (stereo not drawn),88.5%
11,O=C(Nc1ccc(F)cc1)Nc1ccc(Cl)c([N+](=O)[O-])c1,22%
12,COc1cc(/C=C/C(=O)c2c(C)n([O-])c3cc(C)c(C)cc3[n+]2=O)cc(OC)c1OC,59%
13,CCC1S/C(=N\N=C(/C)c2cccs2)N(c2ccccc2)C1=O (stereo not drawn),84.4%
14,O=C(Nc1cccc([N+](=O)[O-])c1)c1ccc2ccccc2c1O,19.5%
15,CC(C)(C)OC(=O)N1CCN(CCn2cc(C(F)(F)F)c3c(Cl)ncnc32)CC1,80%
16,COc1cc(NC(C)CCCN2C(=O)c3ccccc3C2=O)c2ncccc2c1OC (stereo not drawn),84.3%
17,CSc1nc(N)nc2c1ncn2C,100%
18,O=C1C(SCCO)=C(SCCO)C(=O)N1c1ccc(-c2ccccc2)cc1,103%
19,OCc1cnccc1NC12CC3CC(CC(C3)C1)C2,98.3%
